uPA generation: qHTS for Inhibitors of Cell Surface uPA Generation; cell surface uPA generation assay, qHTS; Potency, µM (top dose mostly 38.3 µM), hits mostly inhibitors; hit rate 0.31% among 330,000; active = well fitted inhibition curve with a large enough effect; inconclusive = small, poorly fitted or top-dose-only effect; inactive = no such curve, though single readings can be large or run the other way; tested in mouse RAW 264.7 cells; note: nearly all actives have a fitted effect of over 55% in size
MCF10A rereplic: A quantitative high throughput screen for small molecules that induce DNA re-replication in MCF 10a normal breast cells | hit rate 2.9% among 350,000 | MCF 10A DNA re-replication, Hoechst nuclear intensity, 48 h | Potency, µM (titrated, usually from 46.1 µM), most hits filed as activators; note: nearly all actives have a fitted effect of over 50% in size
SW480 rerep: A quantitative high throughput screen for small molecules that induce DNA re-replication in SW480 colon adenocarcinoma cells; AID 624297, 2012; Potency, µM (doses to about 46.1 µM), most hits filed as activators; SW480 DNA re-replication, Hoechst DNA content imaging, 48 h; hit rate 1.8% among 340,000; note: nearly all actives have a fitted effect of over 55% in size
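Cells (250 per well) received 23 nL compound or DMSO by pin tool and were kept 48 hr at 37 C, 5% CO2. Nuclei were then stained with Hoechst for 40 min and scanned for DNA content.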
Giardia kill: Small Molecules that selectively kill Giardia lamblia: qHTS; AID 540267, 2011; activity change, % at 7.66 µM, hits read low; Giardia lamblia trophozoite viability; hit rate 0.15% among 340,000; in the data active = activity change below about -80%; inconclusive = between about -30% and that limit;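 note: parasites exposed to compound for two days anaerobically before the ATP read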
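Media and compound were dispensed first, then trophozoites at 100 cells/well; plates sat 48 hrs at 37 deg C without oxygen before ATP luminescence reagent was added and read after 15-30 min at room temperature.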
Hits are given with their value; n = inactive; u = inconclusive; x = no result given; [ ] = dose if it differs, or a comment. An excerpt weighted towards active compounds, which were near 4.3% of everything screened. Unless noted, calls come from the whole dose curve; as a rule, active = well fitted activation curve with a large enough effect; inconclusive = small, poorly fitted or top-dose-only effect; inactive = no such curve, though single readings can be large or run the other way.

SMILES	uPA generation	MCF10A rereplic	SW480 rerep	Giardia kill
O=C(CSc1ncc(-c2ccccc2)nn1)NCc1ccco1	n	n	n	n
O=C1C=C(c2ccccc2)C[C@H](c2cccs2)[C@H]1n1nnc([N+](=O)[O-])n1	n	u	2.1µM	n
Cc1ccc(S(=O)(=O)c2ncccc2[N+](=O)[O-])cc1	4µM	5.8µM	12µM	u
CCCCOc1c(Br)cc(CNCCCN2CCOCC2)cc1OC	n	n	u	n
CCOC(=O)c1cc(C)n(-c2ccc(Cl)cc2)c1C	n	n	n	n
O=C(N/N=C/c1ccc(N2CCOCC2)cc1)C1COc2ccccc2O1 (stereo unspecified)	n	u	n	n
C/C(=N\NC(=O)C12CCC(C)(C(=O)O1)C2(C)C)c1ccccc1O (stereo unspecified)	n	u	3.7µM	n
CC(=O)N1CCN(c2ccc(NCc3ccc(F)cc3)cc2)CC1	u	n	n	n
CCOC(=O)c1cc2sccc2n1Cc1ccccc1	x	n	n	n
C(=C\c1nnc2c3ccccc3ncn12)/c1ccccc1	n	6.5µM	u	n
Cc1ccc(NC(=O)Cn2c(O)c(N=NS(=O)(=O)c3ccc(C)cc3)c3ccccc32)cc1	n	21µM	u	n
COc1ccc2c(c1)OC[C@H]1[C@H]2N2C(=O)c3cc(OC)ccc3NC(=O)[C@@]2(C)[C@H]1c1ccccc1	u	16µM	u	n
CSc1ccc(/C=C/C(=O)NC(=O)c2ccccc2O)cc1	11µM	u	n	n
N#Cc1c(N2CCN(c3ccc([N+](=O)[O-])cc3)CC2)[n+](=O)c2ccc(Cl)cc2n1[O-]	n	u	8.2µM	u
O=C(N/N=C/c1c[nH]c2ccccc12)c1ccn[nH]1	u	0.58µM	n	n
COc1ccccc1N(CC(=O)NCCSCc1cccc(C)c1)S(=O)(=O)c1ccccc1	n	18µM	n	n
COc1cc(/C=N/NC(=O)CC23CC4CC(CC(C4)C2)C3)cc(Br)c1OCC(=O)N(C)C	n	18µM	n	n
Cc1cc(C)cc(N(CCC(=O)Nc2nnc(C3CC3)s2)S(=O)(=O)c2ccc(Cl)cc2)c1	n	u	23.1µM	n
CCc1ccc2[nH]c(=O)c(CN(Cc3cccnc3)Cc3nnnn3Cc3ccccc3)cc2c1	x	x	x	n
Cc1ccc(F)c([C@H]2[C@@H]3C=CCC[C@@]3(C)C(=O)N2Cc2ccccc2)c1	n	23µM	n	n
O=C(c1ccccc1)c1ccc(Cn2cc(CCCO)nn2)cc1	n	n	n	n
O=C1Cc2cc(S(=O)(=O)Nc3ccc(N4CCOCC4)cc3)ccc2N1	n	n	n	n
COc1ccc(C2/C=C\CN(CC3CC3)C(Cc3ccccc3)C(=O)N2Cc2ccc(F)cc2)cc1 (stereo unspecified)	x	x	x	n
CCOC(=O)c1[nH]c(C)c(C(=O)c2ccc(C)cc2)c1C	u	1.46µM	5.17µM	n
CCN1CCC(O)(/C=C/c2ccc(C(C)C)cc2)C(C(=O)/C=C/c2ccc(C(C)C)cc2)C1 (stereo unspecified)	n	12µM	u	n
SMILES	uPA generation	MCF10A rereplic	SW480 rerep	Giardia kill
CC(=O)C1CCC2C3CC(C)=C4CC(O)CCC4(C)C3CCC12C (stereo unspecified)	n	u	u	n
Cc1nn(-c2ccccc2)c(N2CCCC2)c1/C=N/NC(=O)c1ccccc1O	n	u	n	n
COc1ccc(NC(=O)C2CCCN(S(=O)(=O)c3cccc4nonc34)C2)cc1 (stereo unspecified)	n	15µM	u	n
CC(=O)c1c(C)[nH]c(C(=O)Nc2cccc(S(=O)(=O)N(C)c3ccccc3)c2)c1C	n	23µM	23µM	n
O=C(COC(=O)Cc1cccs1)Nc1ccc(OC(F)(F)F)cc1	n	n	n	n
CCOC(=O)c1cnc2ccc(OCC)cc2c1NCc1ccccc1	n	21µM	n	n
CNc1oc(/C=C/c2cccc(OC)c2)nc1C#N	u	21µM	18µM	n
O=C(O)c1cc(=S)nc[nH]1	n	n	n	n
CCCCC[C@H]1CN(Cc2ccccc2)C(=O)[C@@H]1CC(=O)NCc1ccc(OC)cc1	n	n	n	n
O=C(Cc1cccc(NC(=O)C2CCN(C(=O)C3CCCC3)CC2)c1)Nc1cccc(C(=O)N2CCOCC2)c1	n	n	n	n
COc1ccc(OC)c(C(=O)c2ccc(C(=O)c3cc(OC)ccc3OC)cc2)c1	n	n	n	n
CC(C)(C)c1ccc(OCC(=O)NNC(=S)NC(=O)c2ccccc2[N+](=O)[O-])c(Br)c1	n	21µM	u	n
CC(C)N(Cc1ccccc1)C(=O)CC(=O)N(Cc1ccccc1)C(C)C	n	n	n	n
CSc1nsc(/C=C/Nc2cccc(Cl)c2)c1C#N	n	9.2µM	n	n
NNC(=O)c1c(O)c2cccc3c2n(c1=O)CCC3	n	20.6µM	n	n
O=S(=O)(c1ccc(Br)s1)N1CCN(CCOc2ccccc2)CC1	n	u	n	n
C[C@]12CC[C@H]3c4ccc(O)cc4CC[C@@H]3[C@H]1CC[C@@H]2OC(=O)CCC1CCCC1	x	u	n	x
O=C(N/N=C/c1c[nH]c2ccccc12)C1CC1c1ccccc1 (stereo unspecified)	n	n	n	n
O=C1c2ccccc2[C@@H]2C[C@H](NC34CC5CC(CC(C5)C3)C4)[C@@H](O)CCN12	n	n	n	n
CCCc1cc(C(=O)N/N=C/c2ccc(C)o2)c2ccccc2n1	n	u	u	n
O=C(O)c1cc([N+](=O)[O-])ccc1Oc1ccccc1	n	n	n	n
O=C1CC(c2ccccc2)CC(O)=C1C=NCCc1ccccc1 (stereo unspecified)	n	n	n	n
COc1cc2nc(CN(C)Cc3nc4ccccc4c(=O)[nH]3)[nH]c(=O)c2cc1OC	x	u	16µM	n
Cc1ccc(C=NNC(=O)c2cc(-c3cccnc3)nc3ccccc23)o1	n	5.2µM	7.3µM	n
COC(=O)[C@@]1(Cc2ccc(OC)cc2)[C@H]2c3cc(C(=O)N(C)C)n(Cc4ccc(OC(F)(F)F)cc4)c3C[C@H]2CN1C(=O)c1ccccc1	u	u	18µM	n
SMILES	uPA generation	MCF10A rereplic	SW480 rerep	Giardia kill
CS(=O)(=O)NCc1ccc(C(=O)O)cc1	n	n	n	n
CN1C2=CC=CC=CC2=[N+](C)C12C([N+](=O)[O-])=CC(=[N+]([O-])[O-])C=C2[N+](=O)[O-] (stereo unspecified)	n	u	0.65µM	-94
COc1ccc(C(=O)c2cc([N+](=O)[O-])ccc2N2CCCC2)cc1	n	1.46µM	18.4µM	n
O=[N+]([O-])c1ccc(O)c(C2=NNC(c3ccccc3F)C2)c1 (stereo unspecified)	n	3.7µM	n	n
Cc1nc(SCC(=O)Nc2ccc(F)cc2)c(C#N)c(C)c1CC(=O)c1ccc(Br)cc1	n	16µM	u	n
Cc1ccc(S(=O)(=O)N(C)c2ccc(OC(C)C(=O)N(C)c3ccccc3)cc2)cc1 (stereo unspecified)	n	u	n	n
CN(C)C(CNC(=O)CSc1nc2sc3c(c2c(=O)n1C)CCCC3)c1ccccc1 (stereo unspecified)	n	u	n	n
O=C(N/N=C/c1c[nH]c2ccccc12)c1cc(-c2cccc3ccccc23)n[nH]1	n	9.2µM	u	n
COc1ccc(/C=C2\SC(=O)N(CCNC(=O)C3=COCCO3)C2=O)cc1	7.1µM	1.8µM	10µM	n
O=C(N/N=C/c1c[nH]c2ccccc12)c1cc(-c2ccc3ccccc3c2)n[nH]1	n	2.6µM	12µM	n

Screens: PubChem BioAssay, National Center for Advancing Translational Sciences (NCATS)
